# From PubChem BioAssay (NCI)
# This is part of a sample that, as a whole, favours compounds with a hit. Of some 79,000 tested, about 15% had one in any assay. A number with no mark means an inactive call. Activity calls are given as the source filed them. No stated cut-off is given here; in the data, active means growth inhibition above about 70%; inactive means the rest.
# Columns and labels:
# [1] = NCI Yeast Anticancer Drug Screen. Data for the rad50 strain (AID 155);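 further: 0% = growth of vehicle-only cultures of the same strain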; details: S. cerevisiae rad50 strain growth inhibition; at 50.0 µM; hits give high values
# Summary of the method: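 DNA repair mutant yeast, compound exposure, growth read-out; inhibition is taken relative to vehicle.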
# [2] = NCI Yeast Anticancer Drug Screen. Data for the mec2-1 strain (AID 157); details: S. cerevisiae mec2-1 strain, at 50.0 µM, hits give high values
# Summary of the method: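 Using mec2-1 yeast: add compound, measure growth, express inhibition versus vehicle-treated cultures.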
# [3] = NCI Yeast Anticancer Drug Screen. Data for the sgs1 mgt1 strain (AID 161);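 further: 0% = growth of cultures given vehicle only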; details: S. cerevisiae sgs1 mgt1 strain, at 50.0 µM, hits give high values
# Summary of the method: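 This yeast growth screen uses a strain with defined DNA-repair lesions; compound-treated growth is compared with vehicle-treated growth.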
# [4] = NCI Yeast Anticancer Drug Screen. Data for the cln2 rad14 strain (AID 165);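 further: 0% = growth equal to vehicle treated cultures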; details: S. cerevisiae cln2 rad14 strain, at 50.0 µM, hits give high values
# Summary of the method: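 Yeast strain cln2 rad14, bearing defects in cell cycle control and DNA repair, serves as the test system; values reflect growth inhibition compared with vehicle.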
# [5] = NCI Yeast Anticancer Drug Screen. Data for the bub3 strain (AID 167); details: S. cerevisiae bub3 mutant strain, at 50.0 µM, hits give high values
# Summary of the method: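 In this screen, a yeast mutant lacking normal mitotic checkpoint function is challenged with compound. Relative growth versus vehicle gives the inhibition value.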
# [6] = NCI Yeast Anticancer Drug Screen. Data for the mlh1 rad18 strain (AID 175); details: S. cerevisiae mlh1 rad18 strain growth inhibition; at 50.0 µM; hits give high values
# Summary of the method: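 Steps: expose repair-defective yeast to compound; measure growth; express inhibition against vehicle-treated controls.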
SMILES,growth inhibition [1],growth inhibition [2],growth inhibition [3],growth inhibition [4],growth inhibition [5],growth inhibition [6]
O=C1C(/C=N\C(=S)NCc2ccccc2)=C(O)c2ccccc21,-31.9%,-30.2%,-27.1%,15.7%,-3.45%,-7.05%
CCOC(=O)NC(=S)C1=C(N2CCOCC2)CCC1,-16.1%,-34.4%,1.95%,7.25%,-28.4%,6.45%
CC(N)C(=O)NC(C(=O)O)C(C)C (stereo unspecified),-2.4%,-2.55%,-16.1%,-14.7%,0.3%,-23.4%
CC(C)(C)SCC(=O)O,-21.6%,-19.6%,-24.8%,19.5%,6.75%,1.55%
O=[N+]([O-])c1ccc(Sc2c3ccccc3nc3ccccc23)cn1,21.1%,27.4%,-12.5%,7.65%,-14.8%,-18.4%
C[Si](C)(C)O/C=C1/CCOC1=O,46.9%,45.7%,-13.9%,-6.5%,-39.8%,-45%
O=C(CCCC(=O)NNC(=O)Nc1cccc(Cl)c1)NNC(=O)Nc1cccc(Cl)c1,-13.2%,-2.2%,-10.9%,-12.9%,-1.7%,-10.6%
CCN(CC)C(=S)SCCCS(=O)(=O)O,17.7%,-9.95%,1.75%,9.2%,22.3%,8.75%
O=C(Nc1cccc2ccccc12)O/N=C/c1ccccn1,-9.3%,-3.4%,-11.4%,39.3%,-7%,-1.7%
COC1=CCC=C(C(C)(C)C)C1,-45.8%,-22.6%,-10.5%,-32.1%,-12.2%,21.7%
C/C(=N\NS(=O)(=O)c1ccc(C)cc1)c1c(C)noc1C,-13.4%,7.55%,13.3%,3.85%,6.3%,13.3%
COc1ccc(C2C(Cl)C(=O)N2NC(=O)c2ccc(NC(C)=O)cc2)cc1 (stereo unspecified),-47.9%,-20.8%,-49.9%,-9.35%,-50%,-54%
OCC1OC(OC2CCCCC2)C(O)C(O)C1O (stereo unspecified),-1.45%,51.5%,21.9%,-5.05%,24.6%,32.8%
O=C(O)C(Br)C(Br)C(=O)Nc1cccc2ccccc12 (stereo unspecified),98.8% (active),99.1% (active),99.2% (active),99.2% (active),98.9% (active),98.8% (active)
CC(C)(C)OC(=O)NC1CC=CCC1NC(=O)OC(C)(C)C (stereo unspecified),-52.7%,-11.6%,-16.6%,-19.6%,-17.8%,-29.1%
CCCCOC1OC[N+](C)(C)CC1(C)C (stereo unspecified),20.2%,-2.65%,-10.1%,3.7%,-0.45%,26.2%
Fc1ccc(C2SCc3nc4ccccc4n32)cc1F (stereo unspecified),-49.9%,-1.3%,24.3%,1.25%,-13.8%,18.6%
C[N+](C)(C)CCCc1ccc2oc3ccccc3c2c1,21.8%,8.65%,7.35%,6.15%,0.7%,7.95%
O=C(O)CNCc1ccc2c(c1)OCCO2,6.7%,15.7%,-10.4%,-3.35%,-3.5%,-15.8%
Nc1ncnc2c1[nH]c(=S)n2C1OC(CO)C(O)C1O (stereo unspecified),14.4%,6.3%,3.1%,-12.1%,4%,0.15%
CCC(=O)C12OC3OC(C)(C)OC3C1OC(C)(C)O2 (stereo unspecified),0.25%,0.75%,-15.2%,25.1%,-1.9%,4.7%
